Pf Dd2 growth = P. falciparum Dd2 growth inhibitors, primary screen, SYBR Green fluorescence, single dose replicates; 72 h; active compounds read low; activity change, % at 10 µM; 2.3% of 94,000 active; in the data active = activity change below about -80%; inconclusive = no clear call, values can overlap the other calls
C diff growth = C. difficile growth inhibitors, primary screen, HTS; growth activity, negative = inhibition, % at 16 µg/mL (by protocol); AID 1259249, 2017; Clostridium difficile clinical isolate growth, OD600, 24 h; active compounds read low; 0.25% of 86,000 active;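 active = mean growth activity at or below -80% and every replicate also at or below -80%; inconclusive = mean at or below -80% but some replicate above -80%; inactive = mean growth activity above -80%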
Large screens that a line does not name were inactive; ! = a repeat was not active. Most compounds without a hit are left out; they make up all but 2.3% or so of the library.

O=C(C[C@H]1CC[C@H]2[C@@H](COC[C@@H](O)CN2C(=O)Nc2ccc(Cl)c(Cl)c2)O1)NC1CCC1	C diff growth -99! (no result: Pf Dd2 growth)
C[C@@H]1CN([C@H](C)CO)S(=O)(=O)c2ccc(/C=C/c3ccccc3)cc2O[C@@H]1CN(C)C(=O)Nc1cc(F)ccc1F	none
C[C@@H]1CN([C@@H](C)CO)C(=O)c2c(c3ccccc3n2C)-c2ccccc2CO[C@H]1CN(C)S(=O)(=O)c1ccc([N+](=O)[O-])cc1	none
C[C@H]1CCCCO[C@H](CN(C)C(=O)CCC(F)(F)F)[C@@H](C)CN([C@@H](C)CO)C(=O)c2cc(NC(=O)Nc3ccccc3)ccc2O1	none
O=C(Nc1ccc(F)cc1)N[C@@H]1CC[C@H](CCNC(=O)c2ccccc2F)O[C@H]1CO	none
Cc1noc(C)c1S(=O)(=O)Nc1ccc2c(c1)C(=O)N([C@@H](C)CO)C[C@H](C)[C@@H](CN(C)C(=O)C1CCCCC1)OCCCC[C@@H](C)O2	none
CCCN(C)C[C@H]1Oc2cc(C3=CCCC3)ccc2S(=O)(=O)N([C@@H](C)CO)C[C@H]1C	none (no result: C diff growth)
C[C@H]1CN([C@@H](C)CO)C(=O)c2cccc(NC(=O)CCCCCC(=O)Nc3ccccc3N)c2O[C@H]1CN(C)Cc1ccc(C(F)(F)F)cc1	Pf Dd2 growth -85
C[C@@H]1CN([C@H](C)CO)C(=O)c2cc(-c3cccc(C(=O)N(C)C)c3)cnc2O[C@@H]1CN(C)C	none
COc1cccc(NC(=O)N[C@H]2C=C[C@@H](CC(=O)N3CCOCC3)O[C@H]2CO)c1	none
COc1ccccc1CNC(=O)C[C@@H]1CC[C@@H]2[C@H](COC[C@H](O)CN2C(=O)Nc2ccc(F)cc2)O1	none
COc1ccc(NC(=O)Nc2ccc3c(c2)C(=O)N([C@H](C)CO)C[C@@H](C)[C@H](CN(C)Cc2ccc(Cl)c(Cl)c2)O3)cc1	none (no result: C diff growth)
C[C@@H]1CN([C@H](C)CO)C(=O)c2cccc(NS(=O)(=O)c3ccccc3)c2O[C@@H]1CN(C)Cc1ccc(C(=O)Nc2ccccc2N)cc1	Pf Dd2 growth -85
COc1ccccc1CN1[C@@H]2CNC[C@H]1C2c1ccc(-c2cccnc2)cc1 (stereo partly specified)	none
C[C@@H]1CN([C@@H](C)CO)S(=O)(=O)c2ccc(/C=C/c3ccccc3)cc2O[C@@H]1CN(C)C(=O)Nc1ccc(F)cc1	Pf Dd2 growth -89.1
C[C@@H]1CN([C@H](C)CO)C(=O)c2c(c3ccccc3n2C)-c2ccccc2CO[C@H]1CN(C)Cc1ccc(Oc2ccccc2)cc1	Pf Dd2 growth -87
Cc1ccccc1S(=O)(=O)N1[C@@H]2CNC[C@H]1C2c1ccc(-c2ccccc2)cc1 (stereo partly specified)	none
COc1ccc(NC(=O)N(C)C[C@H]2OCCCC[C@H](C)Oc3ccc(NC(=O)Cc4ccccc4)cc3C(=O)N([C@H](C)CO)C[C@H]2C)cc1	Pf Dd2 growth -87
CCCC#Cc1ccc([C@H]2[C@@H](CO)N(C(=O)C3CCOCC3)[C@H]2C#N)cc1	none
C[C@@H]1CCCCO[C@H](CN(C)Cc2ccc(Cl)c(Cl)c2)[C@@H](C)CN([C@H](C)CO)C(=O)c2cc(NC(=O)Nc3ccc(F)cc3)ccc2O1	none (no result: C diff growth)
Cc1noc(C)c1S(=O)(=O)N(C)C[C@@H]1OCCCC[C@@H](C)Oc2ccc(NS(=O)(=O)c3cn(C)cn3)cc2C(=O)N([C@@H](C)CO)C[C@H]1C	none
C[C@@H]1CN([C@H](C)CO)C(=O)c2cc(NC(=O)CCC(F)(F)F)ccc2O[C@@H](C)CCCCO[C@H]1CN(C)Cc1ccc(Cl)c(Cl)c1	Pf Dd2 growth -83
OC[C@@H]1Nc2ccc(C3=CCCCC3)cc2[C@@H]2[C@H]1CCN2Cc1nccs1	none
C[C@H]1CCCCO[C@H](CN(C)C(=O)Nc2ccc(C(F)(F)F)cc2)[C@@H](C)CN([C@@H](C)CO)C(=O)c2cc(NS(=O)(=O)c3ccc(Cl)cc3)ccc2O1	Pf Dd2 growth -83
CCS(=O)(=O)N1CC2(CN(Cc3ccccc3F)[C@@H](CO)c3[nH]c4cc(OC)ccc4c32)C1	Pf Dd2 growth -87
C[C@@H]1CCCCO[C@H](CN(C)C(=O)Nc2cccc3ccccc23)[C@H](C)CN([C@H](C)CO)C(=O)c2cc(NC(=O)Cc3ccccc3)ccc2O1	Pf Dd2 growth -84.2
COc1ccc(NC(=O)N(C)C[C@@H]2Oc3ncc(-c4cccnc4)cc3C(=O)N([C@@H](C)CO)C[C@H]2C)cc1	none
COc1cccc(C#Cc2ccc([C@@H]3[C@@H](CO)N(C(=O)C4CCCCC4)[C@H]3C#N)cc2)c1	none
CCNC(=O)C[C@H]1CC[C@H]2[C@@H](COc3ccc(NC(=O)Nc4ccc(C#N)cc4)cc3C(=O)N2C)O1	none
C[C@@H]1CN([C@H](C)CO)C(=O)c2cccc(NC(=O)CCCCCC(=O)Nc3ccccc3N)c2O[C@@H]1CN(C)Cc1ccccc1	none
COc1ccc(CN2C[C@@H](C)[C@H](OC)CN(C)C(=O)c3ccc(NC(=O)c4nc5ccccc5s4)cc3OC[C@H]2C)cc1	Pf Dd2 growth -88
CC(=O)N(C)C[C@@H]1Oc2cc(C#Cc3ccccc3F)ccc2S(=O)(=O)N([C@H](C)CO)C[C@@H]1C	none
C[C@@H]1CN([C@H](C)CO)S(=O)(=O)c2ccc(/C=C/c3ccccc3)cc2O[C@H]1CN(C)C(=O)Nc1cc(F)ccc1F	Pf Dd2 growth -84.5
C[C@@H]1CN([C@H](C)CO)C(=O)Cc2cc(NS(=O)(=O)c3cccs3)ccc2O[C@@H]1CN(C)C(=O)Nc1ccc2c(c1)OCO2	none
COc1ccc(NC(=O)N(C)C[C@@H]2Oc3ccc(NC(=O)CCCCCC(=O)Nc4ccccc4N)cc3C(=O)N([C@@H](C)CO)C[C@@H]2C)cc1	none
C[C@H]1CN([C@@H](C)CO)S(=O)(=O)c2ccc(-c3ccccc3)cc2O[C@H]1CN(C)C(=O)Nc1ccccc1F	Pf Dd2 growth -81.5 (no result: C diff growth)
CCCC#Cc1ccc([C@H]2[C@@H](CO)N(C(=O)C3CCCCC3)[C@H]2C#N)cc1	Pf Dd2 growth -86
COc1ccc(S(=O)(=O)Nc2ccc3c(c2)C(=O)N([C@@H](C)CO)C[C@H](C)[C@@H](CN(C)C(=O)Nc2cccc4ccccc24)OCCCC[C@H](C)O3)cc1	none
Cc1ccc(S(=O)(=O)Nc2ccc3c(c2)C(=O)N([C@@H](C)CO)C[C@H](C)[C@@H](CN(C)C(=O)Nc2ccc4c(c2)OCO4)OCCCC[C@@H](C)O3)cc1	Pf Dd2 growth -85
C[C@H]1CN([C@@H](C)CO)C(=O)c2cccc(NC(=O)c3nc4ccccc4s3)c2O[C@@H]1CN(C)C(=O)Nc1cccc2ccccc12	none (no result: C diff growth)
C[C@@H]1CCCCO[C@H](CN(C)C(=O)Nc2ccc(C(F)(F)F)cc2)[C@@H](C)CN([C@@H](C)CO)C(=O)c2cc(NS(=O)(=O)c3ccccc3)ccc2O1	Pf Dd2 growth -84
Cc1noc(C)c1S(=O)(=O)N(C)C[C@@H]1Oc2ccc(NC(=O)Cc3cn(C)c4ccccc34)cc2CC(=O)N([C@@H](C)CO)C[C@@H]1C	none
N#C[C@@H]1[C@H](c2ccccc2C2=CCCC2)[C@H](CO)N1C(=O)NC1CCCC1	none
C[C@@H]1CCCCO[C@@H](CN(C)C(=O)Nc2cccc3ccccc23)[C@H](C)CN([C@@H](C)CO)C(=O)c2cc(NC(=O)c3ccccc3)ccc2O1	none
CC(C)NC(=O)N1[C@H](C#N)[C@H](c2ccc(C#CC3CCCC3)cc2)[C@@H]1CO	Pf Dd2 growth -88
COc1ccc2c3c([nH]c2c1)[C@H](CO)N(C)CC31CCN(S(=O)(=O)c2ccc(C)cc2)CC1	none

Screening data deposited in PubChem BioAssay by Broad Institute.
